Drawing on PubChem BioAssay (NCATS), this text covers Potency, activity and activity change, negative = inhibition for 23 compounds.

In one assay the test system is PA-1. In words: Primary qHTS to identify gynecologic anti-cancer compounds using libraries of approved drugs and bioactive compounds (AID 1345084). Note: nearly all actives have a fitted effect of over 55% in size. Note: potency is the fitted concentration of half-maximal effect. The note with it: Gynecologic cancer cell panel viability, ATPlite luminescence, 48 h; series mostly up to 57.5 µM. Summed up: (§1)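 Cells, 1,000 per well, were allowed to settle for 16 h at 37 C before compound addition. Five concentrations were tested for 48 h, and viability was read by ATPlite luminescence after 15 min at room temperature.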

A further assay deals with Tov-21-G. Described as above. The conditions noted are these: Gynecologic cancer cell panel viability, ATPlite luminescence, 48 h; series mostly up to 57.5 µM. Put shortly:
as §1
Background: Cellular ATP, detected with luciferase, serves as a proxy for viable cell number.

Assay [1] can be described thus: Primary redox qHTS assay for identification of artifact compounds. (AID 1845223).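 Note: 0% = DMSO and 100% = reference compound.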 Summed up: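 Amplex Red (25 uM) and HRP (250 mU/mL) in HBSS, with compounds for 15 min, then 250 uM DTT for 30 min, room temperature, dark. Fluorescence 525/598 nm read; normalized to DMSO and 10 uM DA3003; Hill fit.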
Another assay concerns SKOV3. Description: Primary qHTS to identify gynecologic anti-cancer compounds using libraries of approved drugs and bioactive compounds (AID 1345084). Note: nearly all actives have a fitted effect of over 55% in size. Note: potency is the fitted concentration of half-maximal effect. The conditions noted are these: Gynecologic cancer cell panel viability, ATPlite luminescence, 48 h; series mostly up to 57.5 µM. Put shortly: as §1
Background: In qHTS, concentration-response curves come from the screen itself.

In assay [2] the target is Cytochrome P450 2C9 (Homo sapiens) (UniProt P11712). In words: Cytochrome P450 family 2 subfamily C member 9 (CYP2C9) small molecule antagonists: luciferase biochemical (cell-free) qHTS assay (AID 1645842; active = well fitted curve in the direction sought with a large enough effect in the repeat runs; an effect the other way counts as inactive or inconclusive; note: nearly all actives have a fitted effect of over 55% in size; note: potency is the fitted concentration of half-maximal effect; for activity change, negative = inhibition: % is set by controls: 0 for no effect and ±100 for the full control effect). Summed up:
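Luminescence, after 20 min with luciferin detection reagent, reflected CYP2C9 turnover during a 1 h NADPH-driven reaction at 37C. Enzyme-substrate mix contained 0.4% bovine serum albumin and was preincubated with compound 10 min at room temperature.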

The target in assay [3] is Catechol O-methyltransferase (Homo sapiens) (UniProt P21964). Description: Confirmatory Screen for Target Class Profiling of Small Molecule Inhibitors of Methyltransferases (AID 1745852; calls by dose curve; for activity change, negative = inhibition: % is set by controls: 0 for no effect and ±100 for the full control effect). The note with it: MTase-Glo luminescence, SAH detection, recombinant enzyme; measured here: COMT max response; stronger effect = lower value.
For assay [4], the target named is Guanidinoacetate N-methyltransferase (Homo sapiens) (UniProt Q14353). Described as above. The conditions noted are these: activity change, negative = inhibition: at 57.3 µM (top of the series) unless noted.
The target of assay [5] is Nicotinamide N-methyltransferase (Homo sapiens) (UniProt P40261). The description is as above. The note with it: MTase-Glo luminescence, SAH detection, recombinant enzyme; measured here: NNMT max response; stronger effect = lower value.
Assay [6] addresses Phenylethanolamine N-methyltransferase (Homo sapiens) (UniProt P11086). The assay is described as above. The note with it: MTase-Glo luminescence, SAH detection, recombinant enzyme; measured here: PNMT max response; stronger effect = lower value.
A short description of assay [7]: qHTS to identify inhibitors of the type 1 interferon - major histocompatibility complex class I in skeletal muscle: primary screen against the NCATS Mechanism Interrogation Plate v5.0 (MIPE) Libary (AID 1347411). Note: potency is the fitted concentration of half-maximal effect; nearly all actives have a fitted effect of over 65% in size. Put shortly: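 Cells were genome-edited human myoblasts carrying a HiBit tag on endogenous HLA-B. They were treated with IFN-beta (4.0 ng/ml) and titrated compounds (top 46 uM) for 24 hrs before lytic HiBiT detection.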

Assay [8] can be described thus: qHTS assay to identify inhibitors of the type 1 interferon - major histocompatibility complex class I in skeletal muscle: Counter screen cell viability and HiBit confirmation (AID 1347412). Note: potency is the fitted concentration of half-maximal effect; nearly all actives have a fitted effect of over 60% in size. The conditions noted are these: iHSKM muscle cells + IFN-b, HiBiT or CellTiter-Glo, 24 h. Summed up:
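Luminescence read-out: Nano-Glo HiBiT lytic signal from C-terminally HiBiT-tagged HLA-B in CRISPR-edited human myoblasts, plus CellTiter Glo ATP as viability counter screen. IFN-beta 4.0 ng/ml; 24 hrs treatment at 37 C, 5% CO2.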

Assay [9] addresses Cytochrome P450 2D6 (Homo sapiens) (UniProt P10635). In words: Cytochrome P450 family 2 subfamily D member 6 (CYP2D6) small molecule antagonists: luciferase biochemical (cell-free) qHTS assay (AID 1645840; active = well fitted curve in the direction sought with a large enough effect in the repeat runs; an effect the other way counts as inactive or inconclusive; note: nearly all actives have a fitted effect of over 55% in size; note: potency is the fitted concentration of half-maximal effect; for activity change, negative = inhibition: % is set by controls: 0 for no effect and ±100 for the full control effect). Put shortly: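 P450-Glo luminescent screen: recombinant CYP2D6 enzyme–proluciferin substrate mix preincubated with compound 10 min at room temperature, then NADPH regeneration added for 1 h at room temperature. Detection reagent added for 20 min; luciferin light read as relative luminescence units.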

Assay [10] relates to Zika virus NS2B-NS3 protease. In words: Primary screen GU AMC qHTS for Zika virus inhibitors (AID 1347154).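 Note: 0% = no-inhibitor control and -100% = no-enzyme control; nearly all actives have a fitted effect of over 70% in size.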 Summed up: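 Fluorogenic AMC-substrate cleavage by noncovalent NS2B-NS3 protease complex (25 nM, pH 8.0 Tris buffer with Tween 20) followed for 15 minutes at room temperature (~20% conversion). Percent inhibition from ex340/em450 signal change, fitted by 4-parameter Hill equation.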

Assay [11] can be described thus: Primary qHTS for small molecule stabilizers of the endoplasmic reticulum resident proteome: Secreted ER Calcium Modulated Protein (SERCaMP) assay (AID 1508630). Note: % is set by controls: 0 for no effect and ±100 for the full control effect. Summed up:
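GLuc-SERCaMP-expressing SH-SY5Y cells, pretreated 16 h with compound, are challenged with thapsigargin to empty ER calcium stores; after 4 h, coelenterazine is added directly to the medium and luminescence is imaged.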

A further assay deals with CAOV3. Description: Primary qHTS to identify gynecologic anti-cancer compounds using libraries of approved drugs and bioactive compounds (AID 1345084). Note: nearly all actives have a fitted effect of over 55% in size. Note: potency is the fitted concentration of half-maximal effect. The note with it: Gynecologic cancer cell panel viability, ATPlite luminescence, 48 h; series mostly up to 57.5 µM. Summed up:
as §1

Results filed as inconclusive are left out. Calls of active or inactive are those of the source. Unless noted, calls come from the whole dose curve; as a rule, active = well fitted curve in the direction sought with a large enough effect; inconclusive = small, poorly fitted or top-dose-only effect, or another doubt; inactive = no such curve, though single readings can be large; an effect the other way counts as inactive or inconclusive.

Sequence of Cytochrome P450 2C9 (Homo sapiens) (P11712 whole entry, looked up): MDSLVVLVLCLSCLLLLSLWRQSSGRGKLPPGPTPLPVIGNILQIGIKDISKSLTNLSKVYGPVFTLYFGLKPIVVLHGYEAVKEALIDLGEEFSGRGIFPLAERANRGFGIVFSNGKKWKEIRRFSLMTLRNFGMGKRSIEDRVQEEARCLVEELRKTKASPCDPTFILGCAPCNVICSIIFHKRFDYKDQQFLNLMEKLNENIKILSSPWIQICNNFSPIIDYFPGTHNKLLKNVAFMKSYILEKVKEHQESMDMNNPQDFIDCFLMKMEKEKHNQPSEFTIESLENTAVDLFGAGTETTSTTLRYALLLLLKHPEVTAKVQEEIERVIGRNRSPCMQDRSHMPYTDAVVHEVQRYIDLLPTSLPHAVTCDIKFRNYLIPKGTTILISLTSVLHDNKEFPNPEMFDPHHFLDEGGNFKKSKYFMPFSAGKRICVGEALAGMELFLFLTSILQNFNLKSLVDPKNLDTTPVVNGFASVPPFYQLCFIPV
Sequence of Nicotinamide N-methyltransferase (Homo sapiens) (P40261 whole entry, looked up): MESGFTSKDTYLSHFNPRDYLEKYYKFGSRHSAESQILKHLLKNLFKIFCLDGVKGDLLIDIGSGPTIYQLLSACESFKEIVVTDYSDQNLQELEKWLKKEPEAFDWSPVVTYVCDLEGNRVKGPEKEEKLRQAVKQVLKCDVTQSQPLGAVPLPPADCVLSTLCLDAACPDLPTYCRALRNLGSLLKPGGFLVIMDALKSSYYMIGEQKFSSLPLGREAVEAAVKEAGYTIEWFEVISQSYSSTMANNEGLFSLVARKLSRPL
Sequence of Catechol O-methyltransferase (Homo sapiens) (P21964 whole entry, looked up): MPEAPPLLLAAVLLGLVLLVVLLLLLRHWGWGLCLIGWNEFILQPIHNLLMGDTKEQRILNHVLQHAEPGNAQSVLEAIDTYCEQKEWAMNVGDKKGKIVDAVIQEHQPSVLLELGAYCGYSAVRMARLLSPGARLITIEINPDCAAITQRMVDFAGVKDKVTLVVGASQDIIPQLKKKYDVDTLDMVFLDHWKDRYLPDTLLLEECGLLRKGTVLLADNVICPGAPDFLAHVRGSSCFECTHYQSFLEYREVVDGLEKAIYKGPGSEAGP
Sequence of Cytochrome P450 2D6 (Homo sapiens) (P10635 whole entry, looked up): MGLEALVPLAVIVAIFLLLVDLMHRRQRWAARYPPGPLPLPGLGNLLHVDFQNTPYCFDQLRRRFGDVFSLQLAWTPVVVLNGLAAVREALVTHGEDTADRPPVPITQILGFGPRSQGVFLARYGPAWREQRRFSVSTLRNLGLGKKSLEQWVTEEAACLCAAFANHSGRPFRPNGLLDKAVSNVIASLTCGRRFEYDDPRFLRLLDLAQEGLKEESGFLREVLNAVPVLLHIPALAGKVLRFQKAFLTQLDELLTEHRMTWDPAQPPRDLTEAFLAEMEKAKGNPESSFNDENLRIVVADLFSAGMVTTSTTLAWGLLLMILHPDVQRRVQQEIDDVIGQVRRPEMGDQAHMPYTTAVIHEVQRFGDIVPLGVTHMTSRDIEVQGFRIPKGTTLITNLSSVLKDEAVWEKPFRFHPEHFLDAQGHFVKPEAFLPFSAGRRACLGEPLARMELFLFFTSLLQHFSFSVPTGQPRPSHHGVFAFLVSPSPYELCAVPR
Sequence of Phenylethanolamine N-methyltransferase (Homo sapiens) (P11086 whole entry, looked up): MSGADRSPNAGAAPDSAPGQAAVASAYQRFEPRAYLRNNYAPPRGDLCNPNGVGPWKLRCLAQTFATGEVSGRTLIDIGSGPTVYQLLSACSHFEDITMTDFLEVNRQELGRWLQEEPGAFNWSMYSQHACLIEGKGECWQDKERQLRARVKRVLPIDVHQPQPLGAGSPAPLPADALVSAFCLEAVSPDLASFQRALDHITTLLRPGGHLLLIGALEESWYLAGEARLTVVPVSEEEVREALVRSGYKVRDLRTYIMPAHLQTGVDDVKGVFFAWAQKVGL

In the case of `COc1ccc2c(c1)CN(C(=O)CCN1CCC(Cc3ccccc3)CC1)CCS2`, the Potency entry in the assay with PA-1 and in the assay on Tov-21-G was “inactive” each time.
For `COc1ccc(-c2c(C)c(C(=O)NN3CCCCC3)nn2-c2ccc(Cl)cc2Cl)cc1`, the Potency entry (in assay [1]; in the assay on PA-1; in the assay with SKOV3; in the assay on Tov-21-G) was “inactive” in each case.
Turning to `CN(Cc1ccc(C(=O)O)cc1)c1ccc(OCc2c(-c3c(Cl)cccc3Cl)noc2C2CC2)nc1C(F)(F)F`, the Potency in [2] was 10.7 µM (active). Further, the activity was -2.57% in assay [3], -0.741% in [5] and 0.284% in [6]. Moreover, the activity change, negative = inhibition in [4] is -2.02%. Further, the Potency result (in [1]; in the assay on PA-1; in the assay with SKOV3; in the assay with Tov-21-G) was “inactive” in each case.
On to `O=C(CC1NCCC[C@H]1O)Cn1cnc2cc(Br)c(Cl)cc2c1=O` (some centres undefined), for which the Potency result (in assay [1]; with SKOV3; in the assay on Tov-21-G) was “inactive” each time.
On to `COc1cc2nc(-c3cc(F)ccc3O)nc(N[C@@H]3CNC[C@H]3C(C)(C)O)c2cc1OC`, for which the figures for the Potency in assay [7], in assay [8] (HiBiT) and in assay [8] (Viability) were 3.7 µM (active), 8.83 µM (active) and 31.3 µM (active), respectively. Further, the Potency entry (in [2]; in the assay on PA-1; in the assay on SKOV3; in the assay on Tov-21-G) was “inactive” in each case.
Regarding `C[C@@H](O[C@H]1OCCN(Cc2n[nH]nc2CN(C)C)[C@H]1c1ccc(F)cc1)c1cc(C(F)(F)F)cc(C(F)(F)F)c1`, the Potency in assay [2] was 15.1 µM (active). Further, the Potency result (in [1]; in the assay with PA-1; in the assay on SKOV3; in the assay with Tov-21-G) was “inactive” in each case.
With `C=C1C(=O)O[C@@H]2C[C@@H](C)[C@]34C[C@]5(C(=O)O[C@H]6CC(C)=C([C@H](C)CCCO)[C@H](OC(=O)C(C)CC)[C@H]65)[C@@H](C(C)=C3C[C@@H]12)[C@H]4OC(C)=O` (some centres undefined), the Potency entry (in [1]; in the assay with SKOV3) was “inactive” throughout.
Turning to `Fc1ccccc1CNCc1ccc(-c2ccnc3[nH]ccc23)cc1`, the Potency result (in [2]; in assay [1]; in the assay on PA-1; in the assay with SKOV3; in the assay on Tov-21-G) was “inactive” in each case.
As to `CC1(C)SC2C(NC(=O)[C@H](C(=O)O)c3ccsc3)C(=O)N2C1C(=O)O` (some centres undefined), the Potency result (in assay [1]; in the assay with PA-1; in the assay on Tov-21-G) was “inactive” in each case.
As to `CN[C@@H]1[C@@H](O)[C@@H](O[C@@H]2[C@@H](O)[C@H](O[C@H]3O[C@@H]([C@@H](C)NC)CC[C@H]3N)[C@@H](N)C[C@H]2N)OC[C@]1(C)O`, the Potency entry (in [1]; with PA-1; with SKOV3; in the assay on Tov-21-G) was “inactive” throughout.
`COc1ccc(NS(=O)(=O)c2sc3ccc(Cl)cc3c2C)cc1N1CCNCC1`: the Potency in assay [9] was 23.9 µM (active). The Potency entry (in assay [1]; in the assay on PA-1; in the assay with SKOV3; in the assay on Tov-21-G) was “inactive” throughout.
Regarding `Clc1ccccc1CNCC1CCC(CNCc2ccccc2Cl)CC1` (centres undefined), the Potency entry (in [10]; in assay [11]; in [2]; in the assay on Tov-21-G) was “inactive” throughout. In addition, the Potency in assay [9] was 0.151 µM (active).
On to `CCOC(=O)c1cnn(-c2ccc(NC(=O)C(Cl)=C(Cl)Cl)cc2)c1C(F)(F)F`, for which the results for the Potency (in [2]; in the assay with CAOV3) were 6.74 µM (active) and 6.31 µM (active), respectively. Moreover, the Potency entry in [1] is “inactive”.
As for `C[C@@H]1CCNC(=O)c2cc3ccc(C(=O)Nc4nc5ccccc5n4CCCN(C)C)cc3n21`, the Potency result (in [2]; in [1]; with PA-1) was “inactive” in each case.
Take `CC(=O)Nc1ccc(C(=O)Nc2ccccc2N)cc1`: the Potency result in [1] is “inactive”. The Potency in the assay on PA-1 is 7.08 µM (active).
For the compound `O=C(O)c1ccc(O)c2ncc(N3CCCN(CCc4cccc5ccccc45)CC3)cc12`, the activity was 15.8% in assay [3], -19.7% in [5] and -64.3% in assay [6]. The activity change, negative = inhibition in assay [4] came out at 8.48%. In addition, the Potency result in the assay on CAOV3 was “inactive”.
As to `C=CC(=O)Nc1cccc(Nc2nc(Nc3ccc(Oc4ccnc(C(=O)NC)c4)cc3)ncc2F)c1`, the Potency in assay [7] is 18.6 µM (active); in assay [2], 1.51 µM (active). Besides, the activity was -5.97% in [3], -53.4% in assay [5] and -10.6% in [6]. Besides, the activity change, negative = inhibition in [4] was -5.15%. Besides, the Potency result in assay [1] is “inactive”.
For the compound `Cc1[nH]c(/C=C2\C(=O)Nc3ccc(F)cc32)c(C)c1C(=O)NC[C@H](O)CN1CCOCC1`, the Potency entry in assay [9], in [2] and in [1] was “inactive” each time.
Turning to `CC(=O)Nc1nc2c(Oc3cc(-c4ccc(C(F)(F)F)cc4)ncn3)cccc2s1`, the Potency in [2] is 10.7 µM (active); in the assay with Tov-21-G, 22.4 µM (active). For the same compound, the Potency entry in assay [1] was “inactive”.
Consider `C=C(C)C(=O)O[C@H]1[C@H]2C(=C)C(=O)O[C@@H]2C[C@@H](C)[C@@H]2O[C@@H]2C(=O)[C@](C)(O)[C@@H]1OC(C)=O`, for which the Potency entry in assay [1] is “inactive”. Also, in the assay with SKOV3, the Potency was 2.51 µM (active).
In the case of `O=C(Nc1ncc(SCCN2CCCC2)s1)C1(c2ccc(S(=O)(=O)C3CC3)cc2)CC1C1CCCCC1` (centres undefined), the Potency in [2] is 19 µM (active). The Potency entry (in assay [1]; in the assay with Tov-21-G) was “inactive” throughout.
Regarding `COc1cc(N2CCN(C)CC2)ccc1Nc1nccc(-c2cn(C)c3cnccc23)n1`, the Potency entry (in assay [9]; in assay [2]; in assay [1]; with Tov-21-G) was “inactive” throughout. Besides, the Potency in the assay on SKOV3 was 12.6 µM (active).
As to `OC(CNCCc1c[nH]c2ccccc12)Cn1c2ccccc2c2ccccc21` (centres undefined), the Potency in [9] was 0.268 µM (active); in [2], 0.952 µM (active). Also, the Potency result in the assay on PA-1 and in the assay on Tov-21-G was “inactive” throughout.
